Assay [1] is described as follows: blockers of polyQ-driven CASP3 activation – cell-based (AID 1583). As to conditions: polyglutamine-induced caspase-3 activation, cell assay; stronger effect = higher value;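 tested at 10 µM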.
A short description of assay [2]: yeast 75Q aggregation reduction – 75Q-TubU reporter (AID 1593). As to conditions: Yeast 75Q polyglutamine aggregation reporter.
Assay [3] can be described thus: restoration of touch response, mutant HTT neurons – whole organism, C. elegans mechanosensory neurons, N-terminal huntingtin (AID 1599). As to conditions: C. elegans polyQ-huntingtin mechanosensory neurons, stronger effect = higher value.
Assay [4] is described as follows: blockers of cytochrome c efflux from mitochondria – biochemical, purified mitochondria (AID 1603).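 Further: mouse liver mitochondria challenged with calcium chloride; signal normalized to the plate average as 100%.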 As to conditions: stronger effect = lower value.
Assay [5] can be described thus: polyglutamine aggregate formation blockers (AID 1604). As to conditions: polyglutamine-induced protein aggregation inhibition assay; stronger effect = higher value; tested at 2.5 µM.
A short description of assay [6]: glutamate transport activators, MN-1 cells, MN-1 cell line (AID 1612).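 Further: tested at 1 µM final; 0% = mean of DMSO vehicle wells on each plate; positive means more glutamate uptake than control and negative means less.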 Particulars: MN-1 motor neuron cells, stronger effect = higher value.
Assay [7] is described as follows: GFP-Q80 aggregate reduction, neuronal-like cells, cell-based, NGF-treated PC12, GFPQ80 (AID 1614).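 Further: lower means fewer inclusions and 0 means no inclusions at all.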 Particulars: PC12 NGF-treated GFP-polyQ80 inclusion reduction.
Assay [8] is described as follows: 75Q-TubH aggregate inhibition, S. cerevisiae, yeast (AID 1616). Particulars: S. cerevisiae 75Q-TubH polyglutamine aggregation suppression; stronger effect = higher value.
Assay [9] can be described thus: P. berghei load reduction in hepatocytes – cell-based, HepG2, luciferase luminescence, HepG2 viability, primary screen (AID 624349).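 Further: 100% = mean of DMSO negative control wells on the same plate.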 Particulars: P. berghei liver stage in HepG2, luciferase luminescence, concentration not given here; parasite load remaining: stronger effect = lower value; viability: measured here: HepG2 viability without parasites.
Assay [10] is described as follows: EMT-state selective cytotoxicity in co-culture – imaging, PC-3E GFP, TEM4-18 mCherry, primary screen (AID 1345086;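 active means compounds killing one labelled cell type while sparing the other, by normalised counts and ratio limits, not self-fluorescent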;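 on all read-outs here: cells exposed to compound for 72 h before imaging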;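 on red/green cell ratio (normalised): normalised mesenchymal count divided by normalised epithelial count so high means epithelial killing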). As to conditions: PC-3E GFP / TEM4-18 mCherry co-culture, imaging cell counts, at 1 µM; for red/green cell ratio (normalised): actives lie on both sides, counts scaled to control wells, 1 = unselective.
Assay [11] can be described thus: viability loss with induced miR-34 in A549 – imaging, A549 dox-inducible miR-34, nuclei and caspase counts, primary screen (AID 1347080;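 active means compounds whose cell count with miR-34 switched on is under 0.7 times the count with it off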). As to conditions: A549 miR-34 inducible, Hoechst nuclei count, 48 h.
The mark [12] stands for this setting: measured here: epithelial PC-3E GFP cell survival.
Where [13] appears, read: measured here: mesenchymal TEM4-18 mCherry cell survival.
[14] abbreviates: stronger effect = lower value, cell number ratio, induced over uninduced.
Setting [15] is: measured here: relative caspase fold change +Dox/-Dox.
The mark [16] stands for this setting: measured here: total cells with miR-34 induction, stronger effect = lower value.
The mark [17] stands for this setting: measured here: total cells without miR-34 induction.

The text below walks through data of PubChem BioAssay.

Structures are written as SMILES. “And” between values parts separate entries of the source, which are not always exact repeats. Equal values may be shown once. For part of these data: Measured potencies and affinities stand elsewhere. The source made the active and inactive calls. Unless noted, no stated cut-off is given here; in the data, active means parasite load remaining mostly below about 12% (no sharp cut-off); inactive means mostly above about 10%.

Consider `C[C@@H]1CC2C3C[C@H](F)C4=CC(=O)C=C[C@]4(C)[C@@]3(F)[C@@H](O)C[C@]2(C)[C@@]1(O)C(=O)CO` (some centres not stated), for which, in assay [1], the inhibition – broadly, the relative decrease from the control value, in per cent – was 14.1%. Further, the score in [2] is 1.53. Moreover, the rescue above control in [3] came out at 11.3. Moreover, the cytochrome c release ratio in [4] was found to be 1.19. For the same compound, in [5], the inhibition of aggregation worked out at 57.7%. The glutamate uptake change in assay [6] came to 16.9%. For the same compound, in assay [7], the inclusion score was determined as 2. In assay [8], this compound had an aggregation suppression score of 0.927. Besides, in assay [9], the parasite load remaining was 21.3% (inactive). Also, the viability (usually a read-out of living cells in per cent, often relative to untreated cells) in assay [9] came out at 92.2%. Moreover, in assay [10], the red/green cell ratio (normalised) is 1.15 (inactive). Also, the normalised cell number in assay [10] (setting [12]) was 1.15; in assay [10] (setting [13]), 1.33. The values for the fold change in assay [11] (setting [14]) and in [11] (setting [15]) were 0.92 (inactive) and 1.86, respectively. Also, the cell count in assay [11] (setting [16]) is 7830; in [11] (setting [17]), 8520.
For `CC(=O)[C@@]1(O)CCC2C3C[C@H](C)C4=CC(=O)C=CC4(C)[C@@]3(F)[C@@H](O)C[C@@]21C` (some centres not stated), the inhibition in assay [1] came to 8.98%. In [2], the score came out at 1.5. Also, the rescue above control in assay [3] was 24.4. In addition, the cytochrome c release ratio in assay [4] amounted to 0.92. Besides, in assay [5], the inhibition of aggregation is -25.4%. The glutamate uptake change in [6] was 25.3%. In assay [7], this compound came in with an inclusion score of 3. Moreover, the aggregation suppression score in assay [8] was 1.45. In addition, in [9], the parasite load remaining is 116% (inactive) and 26.7% (inactive). Besides, in assay [9], the viability is 75.2% and 95.6%. Also, in assay [10], the red/green cell ratio (normalised) was 1.21 (inactive). Also, the normalised cell number stood at 1.18 in assay [10] (setting [12]) and 1.43 in [10] (setting [13]). Moreover, the fold change in [11] (setting [14]) is 0.851 (inactive); in assay [11] (setting [15]) it was 3.38. Moreover, the cell count turned out to be 7310 in assay [11] (setting [16]) and 8590 in assay [11] (setting [17]).
Consider `CCCC(=O)O[C@]1(C(=O)CO)CCC2[C@@H]3CCC4=CC(=O)CC[C@]4(C)C3[C@@H](O)C[C@@]21C` (some centres not stated), for which the inhibition in assay [1] was -18.1%. This compound displayed a score in assay [2] of 1.15. The compound further gave a rescue above control in [3] of -7.82. For the same compound, in assay [4], the cytochrome c release ratio was found to be 1.03. In addition, in assay [5], the inhibition of aggregation was found to be 77.8%. The glutamate uptake change in [6] came out at 33.4%. This compound came in with an inclusion score in [7] of 2. In assay [8], the aggregation suppression score amounted to 1.38. Further, in [9], the parasite load remaining was 170% (inactive) and 68.7% (inactive). Besides, in assay [9], the viability is 85% and 121%. For the same compound, the red/green cell ratio (normalised) in assay [10] was 1.26 (inactive). For the same compound, the normalised cell number is 1.07 in [10] (setting [12]) and 1.34 in [10] (setting [13]). Also, the fold change was 0.953 (inactive) in assay [11] (setting [14]) and 2.16 in [11] (setting [15]). Also, the results for the cell count in [11] (setting [16]) and in assay [11] (setting [17]) were 7610 and 7980, respectively.
Turning to `CCC(=O)O[C@]1(C(=O)CCl)[C@@H](C)CC2C3CCC4=CC(=O)C=C[C@]4(C)[C@@]3(F)[C@@H](O)C[C@@]21C` (some centres not stated), the inhibition in assay [1] is -7.85%. For the same compound, in [2], the score came to 0.96. Further, the rescue above control in [3] stood at 0.61. Also, in assay [4], the cytochrome c release ratio is 1.1. Besides, the inhibition of aggregation in [5] came to 51%. In [6], the glutamate uptake change came out at 19.7%. The inclusion score in assay [7] amounted to 2. In [8], this compound returned an aggregation suppression score of 1.08. Further, the parasite load remaining in assay [9] was 202% (inactive) and 73.8% (inactive). Besides, the viability in [9] is 86% and 95.6%. In [10], the red/green cell ratio (normalised) is 1.11 (inactive). Besides, the normalised cell number in [10] (setting [12]) worked out at 1.12; in assay [10] (setting [13]) it was 1.25. In addition, the fold change was 0.913 (inactive) in assay [11] (setting [14]) and 3.26 in assay [11] (setting [15]). For the same compound, the values for the cell count in assay [11] (setting [16]) and in assay [11] (setting [17]) were 7630 and 8360, respectively.
As for `CN(C)CCCO[C@H]1[C@@H](C(O)CO)OC2OC(C)(C)O[C@@H]21` (some centres not stated), the inhibition in [1] turned out to be 13.5%. Also, the score in assay [2] was determined as 1.28. Also, in assay [3], the rescue above control was -9.95. The cytochrome c release ratio in assay [4] was determined as 1.02. Besides, in assay [5], the inhibition of aggregation turned out to be 85.9%. In [6], the glutamate uptake change was -4%. The inclusion score in assay [7] was found to be 2. In addition, the aggregation suppression score in assay [8] was determined as 1.2. Also, the parasite load remaining in assay [9] was 121% (inactive) and 48% (inactive). Further, the viability in [9] was 87.2% and 101%. For the same compound, the red/green cell ratio (normalised) in assay [10] is 0.97 (inactive). The normalised cell number in [10] (setting [12]) stood at 0.98; in assay [10] (setting [13]), 0.95. Besides, the results for the fold change in assay [11] (setting [14]) and in assay [11] (setting [15]) were 0.948 (inactive) and 2.91, respectively. For the same compound, the results for the cell count in [11] (setting [16]) and in [11] (setting [17]) were 12000 and 12700, respectively.
In the case of `N[C@@H]1[C@@H](O)[C@H](O)[C@@H](CO)O[C@H]1O`, the inhibition in [1] is -15.7%. The score in [2] was determined as 0.98. In [3], this compound gave a rescue above control of 5.73. In addition, the cytochrome c release ratio in assay [4] amounted to 0.85. Besides, the inhibition of aggregation in assay [5] turned out to be 66.7%. Moreover, the glutamate uptake change in assay [6] stood at 9.21%. Further, the inclusion score in assay [7] turned out to be 2. In [8], the aggregation suppression score is 1.04. Also, the parasite load remaining in assay [9] is 80.5% (inactive) and 72% (inactive). The viability in assay [9] was 75.2% and 93.7%. Also, the red/green cell ratio (normalised) in assay [10] was 1.04 (inactive). In addition, the normalised cell number was found to be 1.08 in assay [10] (setting [12]) and 1.12 in assay [10] (setting [13]). In addition, the fold change in [11] (setting [14]) was 0.914 (inactive); in [11] (setting [15]), 0.981. Besides, the cell count is 11500 in [11] (setting [16]) and 12600 in [11] (setting [17]).
